Out of some 1,300 compounds screened, about 30 (2%) were called active. Roughly 10% stayed inconclusive and do not appear here. Calls follow the shape of the dose curve; as a rule, active = well fitted inhibition curve with a large enough effect; inconclusive = small, poorly fitted or top-dose-only effect; inactive = flat fitted curve, though single readings scatter. For the sample, actives were picked, then their nearest neighbours and some compounds at random.
experiment: qHTS for antagonists of the Thyroid Stimulation Hormone Receptor: Hit Validation in HTRF Activity in a Luteinizing Hormone Receptor Cell Line; conditions: LHR-expressing cell line, cAMP HTRF, antagonist mode; series mostly up to 58 µM; activity change, negative = inhibition: at the top concentration
Summary of the method: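 HEK 293 cells stably expressing LH receptor, in DMEM with 10% FCS and 100 uM RO 20-1724, incubated with compound 30 min at room temperature. cAMP measured by competitive HTRF (anti-cAMP cryptate vs cAMP-d2), excitation 330 nm, emissions 615 and 660 nm.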
% is scaled to controls: 0 for no effect and ±100 for the full control effect; potency is read from the fitted curve at half-maximal effect.

Activity change, negative = inhibition, inactive:
CC(C)Cn1c(-c2csc3c2CCCC3)n[nH]c1=S 2.71%
O=C(Nc1ccc(SC(F)F)cc1)c1ccc2c(=O)n3c(nc2c1)CCC3 -2.9%
COc1ccccc1NS(=O)(=O)c1cccc(NC(=O)c2ccc3ccccc3n2)c1 -1.31%
CCOC(=O)Cc1csc(NC(=O)COc2ccc(N(C)S(=O)(=O)c3cccs3)cc2)n1 -4.36%
O=[N+]([O-])c1ccc(COc2cccc(CNc3ccc(F)cc3)c2)cc1 2.34%
Cc1ccc(C)c(N2CCN(C(=O)CCS(=O)(=O)c3ccc4c(c3)CCN4C(=O)C3CC3)CC2)c1 0.0752%
c1ccc2c(Cn3nnc4ccccc43)cccc2c1 2.75%
Cc1cc(C(=O)CCl)c(C)n1CCc1ccccc1 -0.254%
CC(C)N(Cc1ccccc1)C(=O)COC(=O)c1cnc(Cl)c(Cl)c1 -3.98%
Cc1cc(-n2c(C)cc(C(=O)CSc3[nH]c(=O)cc(C(F)(F)F)c3C#N)c2C)no1 2.79%
COC(=O)CCN(Cc1cc(OC)ccc1OC)S(=O)(=O)c1ccccc1Br 1.58%
COc1ccc(/C=N/n2c(SC)nnc(C(C)(C)C)c2=O)cc1 -0.342%
C1=C(CCNc2ncnc3c2[nH]c2ccccc23)CCCC1 -9.93%
O=c1[nH]nc(Cc2ccc(-c3cccc(Cl)c3)o2)c2ccccc12 1.92%
O=S(=O)(c1ccc(SCc2ccc(Cl)cc2)nc1)N1CCCC1 -7.02%
Cc1cccc2c1NC(=O)C2(c1ccc(O)cc1)c1ccc(O)cc1 -2.97%
CC1=NN(C(N)=S)C(=O)C1N=Nc1c(Br)cc(Br)cc1Br (configuration not stated) 1.89%
C=C(C)CNc1cc(S(=O)(=O)N2CCOCC2)ccc1Oc1ccccc1 -2.45%
COC(=O)c1ccc(NC(=O)c2nc(S(=O)(=O)Cc3cccc(C)c3)ncc2Cl)cc1 -1.75%
COc1ccc(OC)c(CCNC(=O)Cn2nc(C)c3c(C)n(-c4ccc(C)cc4)nc3c2=O)c1 -2.32%
CC1CCN(c2ccccc2NC(=O)c2cc([N+](=O)[O-])ccc2N2CCOCC2)CC1 -3.69%
COc1ccc(S(=O)(=O)Nc2ccccc2C(=O)Nc2nc(-c3ccc(F)cc3)cs2)cc1OC -2.16%
CCN(CC)S(=O)(=O)c1ccc(Oc2ccc(S(=O)(=O)N(CC)CC)cc2)cc1 -2.52%
COc1ccc(Nc2ccc([N+](=O)[O-])c3nonc23)c(OC)c1 1.19%
CCOc1cc(N2CCOCC2)c(OCC)cc1NC(=O)c1cc(S(=O)(=O)N2CCOCC2)ccc1C -0.64%
Cc1csc(NC(=O)c2cc3c(C)nn(Cc4ccccc4Cl)c3s2)n1 -3.84%
O=C(Nc1nc2c(s1)CCCC2)c1ccc2ncsc2c1 -6.37%
CC(Sc1nnc(-c2cccs2)n1Cc1ccccc1)C(=O)NCc1ccc2c(c1)OCO2 (configuration not stated) -1.32%
CCCCCCSc1nsc(NC(C)=O)n1 2.54%
COc1ccc(-c2nc(CS(=O)CC(=O)NCc3ccccc3)c(C)o2)cc1OC (configuration not stated) 0.304%
CC(=O)Oc1c(I)cc(I)cc1C(=O)Nc1ccc(Cl)cc1 -3.87%
CCSc1nsc(NC(=O)Nc2cccc(OC)c2)n1 1.44%
Cc1ccc(CS(=O)(=O)c2ncc(Cl)c(C(=O)Nc3nnc(C(C)C)s3)n2)cc1 -6.84%
Cc1sc2ncnc(N3CCN(CCOc4ccc(Cl)cc4)CC3)c2c1C -1.63%
COc1ccccc1CNC(=O)CSc1nc(N)c(C#N)c(-c2cccs2)c1C#N -0.0637%
COc1cc(/C=N/OCC(=O)NC23CC4CC(CC(C4)C2)C3)ccc1OCc1ccccc1 -8.02%
Cc1ccccc1NC1c2ccccc2C(=O)N1Cc1ccco1 (configuration not stated) 0.697%
CCc1ccccc1NC(=O)CN1CCN(C(=O)CNC(=O)Cc2cccc3ccccc23)CC1 1.56%
COc1ccc(NS(=O)(=O)c2ccc3c(c2)Cc2ccccc2-3)cn1 1.94%
O=C(OCn1ncc(Cl)c(Cl)c1=O)c1cccc(C(F)(F)F)c1 -0.844%
O=C(OCCc1cc2ccccc2c(=O)o1)c1ccccc1C(F)(F)F -0.186%
COC(=O)Cn1c(=NC(=O)CSC(C)=O)sc2ccccc21 -1.47%
O=C(Nc1ccccc1Cl)/C(Cl)=C(\Cl)S(=O)c1ccccc1 (configuration not stated) -22.7%
CCOc1ccc2nc(SC3CC(=O)N(c4ccccc4)C3=O)sc2c1 (configuration not stated) 1.87%
COc1cccc(CN(C)C(=O)c2ccc(OCC(=O)Nc3cccc(C(F)(F)F)c3)c(OC)c2)c1 -0.547%
CCOC(=O)c1c(NC(NC(=O)C(C)C)C(Cl)(Cl)Cl)sc2c1CCC2 (configuration not stated) -0.795%
O=C(Oc1c(Br)cc([N+](=O)[O-])cc1Br)c1cccnc1 1.3%
O=C(Nc1ccccc1)c1nnsc1S(=O)(=O)c1ccc(Cl)cc1 -4.24%
O=S(=O)(c1cc(C(F)(F)F)ccc1Cl)N1CCN(c2ncnc3ccccc23)CC1 -3.64%
CCCCNc1c(-c2cccc(-c3ccc(OC)cc3)c2)nc2ccc(C)cn12 -0.0927%
Cc1n[nH]c(C)c1S(=O)(=O)N1CCCC(C(=O)N2CCN(c3ccc(Cl)cc3)CC2)C1 (configuration not stated) -2.41%
COc1ccc(S(=O)(=O)N2CCOC23CCN(C(=O)c2ccc(Cl)cc2Cl)CC3)cc1 -0.906%
O=C(CN1C(=O)NC2(CCCCCC2)C1=O)N1CCC(Cc2ccccc2)CC1 -0.781%
O=C(Nc1nc(-c2ccc(F)cc2)cs1)C1CCN(C(=O)c2ccc(F)cc2)CC1 -5.39%
O=S(=O)(Nc1ccc2cn[nH]c2c1)c1cc(Br)ccc1Br -0.271%
O=C(NC(Nc1nc2ccc([N+](=O)[O-])cc2s1)(C(F)(F)F)C(F)(F)F)c1cccnc1 -2.25%
COc1ccc(OC)c(NC(=O)c2cc(S(=O)(=O)NCc3ccco3)ccc2F)c1 -2.65%
O=C(Nc1ccc(Cl)c(Cl)c1)Nc1ccccc1O -3.37%
COc1ccccc1-n1cnc2cc(NS(=O)(=O)c3ccc(Br)cc3)ccc21 0.0454%
Cc1ccc(S(=O)(=O)Nc2ccccc2N2CCCCC2)cc1 -4.31%

Potency, active:
CCN(c1ccccc1)S(=O)(=O)c1ccc(NC(=O)c2nc(S(C)(=O)=O)ncc2Cl)cc1 33.8 µM
CCC(=O)NC1=C(Cl)C(=O)C(NC(=O)CC)=C(Cl)C1=O 30.1 µM
